# Only some compounds are listed: those with a hit (about 19% of all), similar ones and a draw of the others.
# TDP1 cell CPT: qHTS for Inhibitors of human tyrosyl-DNA phosphodiesterase 1 (TDP1): qHTS in cells in presence of CPT. 12% of 420,000 active. AID 686979, 2013. chicken DT40 Tdp1-/-;hTDP1 cells + 20 nM CPT, ATP luminescence, 48 h. Potency, µM (titrated, usually from 46.2 µM), for the others: at the top dose activity change, negative = growth inhibition, usual class: inhibitors; further: potency means the concentration at half of the fitted maximal effect; nearly all actives have a fitted effect of over 55% in size
#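 Chicken DT40 Tdp1-/- cells complemented with human TDP1, 400 cells/well, exposed to compounds plus 20 nM camptothecin for at least 48 h at 37 C; viability read as ATP content by CellTiter-Glo luminescence.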
# TDP1 cell noCPT: qHTS for Inhibitors of human tyrosyl-DNA phosphodiesterase 1 (TDP1): qHTS in cells in absence of CPT; DT40 Tdp1-/- hTDP1 cells, no CPT, ATP luminescence, 48 h; Potency, µM (doses to about 46.2 µM), for inactives: top-dose activity change, negative = growth inhibition, hits mostly inhibitors; 15% of 420,000 active; further: potency means the concentration at half of the fitted maximal effect; nearly all actives have a fitted effect of over 55% in size
#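 Readout: luminescence from CellTiter-Glo after 30 min in the dark at RT. Cells: DT40 Tdp1-/- with stable hTDP1, 400/well. Exposure: compounds alone, ≥48 hr, 37 °C.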
# IL-1B inflam inh: qHTS for Inhibitors of Inflammasome Signaling: IL-1-beta AlphaLISA Primary Screen. THP-1 LPS/ATP IL-1B secretion, AlphaLISA, 16 h; stronger effect = lower value. activity change, % at 57.5 µM. 4.7% of 360,000 active; in the data active means activity change below about -50%; inconclusive means mostly about -30% to -49%
#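 Secreted IL-1B measured by AlphaLISA bead assay after 16 h compound exposure of THP-1 cells; compounds (final up to 57.5 uM) added 1 h before LPS (250 ng/mL) and ATP (1.25 mM) stimulation; lower signal means less secretion.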
# HT1080 IDH1KD tx: qHTS for induction of synthetic lethality in tumor cells producing 2HG: qHTS for the HT-1080-IDH1KD cell line. Potency, µM (doses to about 46.1 µM), inactives show top-dose activity, negative = toxicity, usual class: cytotoxic. HT-1080 IDH1 knockdown viability, ATP luminescence, 48 h. 2% of 360,000 active;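 further: potency means the concentration at half of the fitted maximal effect; 0% = DMSO wells and -100% = cell-free medium wells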
#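 In this qHTS, HT-1080 cells depleted of IDH1 are exposed for 48 h at 37 °C to compound titrations. Toxicity is scored from CellTiter-Glo luminescence, with DMSO as full viability and medium alone as none.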
# HT1080NT lethal: qHTS for induction of synthetic lethality in tumor cells producing 2HG: qHTS for the HT-1080-NT fibrosarcoma cell line; HT-1080-NT fibrosarcoma viability, CellTiter-Glo ATP luminescence, 48 h; Potency, µM (highest dose often 46.1 µM), for the others: top-dose activity, negative = less viability, usual class: cytotoxic; 1.6% of 360,000 active; AID 686970, 2013;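 further: NT is the 2HG producing partner of a matched IDH1 knockdown line; potency means the concentration at half of the fitted maximal effect; 0% = DMSO-treated cells and -100% = media-only wells without cells; nearly all actives have a fitted effect of over 55% in size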
#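 Read-out is CellTiter-Glo luminescence after 10 minutes at room temperature, following 48 hours' compound treatment of HT-1080-NT cells (750 cells/well, RPMI, 5% FBS, 37 degrees C).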
# * marks the source's active call; other numbers are inactive results; ? = inconclusive; . = no result given; [ ] = dose if it differs, or a comment. Unless noted, the call rests on the fitted dose curve; in most records, active means well fitted curve in the direction sought with a large enough effect; inconclusive means small, poorly fitted or top-dose-only effect, or another doubt; inactive means no such curve, though single readings can be large; an effect the other way counts as inactive or inconclusive. Unless noted, on the % scale 0 is the no-effect control and ±100 the full control effect.
SMILES,TDP1 cell CPT,TDP1 cell noCPT,IL-1B inflam inh,HT1080 IDH1KD tx,HT1080NT lethal
O=C(COc1ccccc1/C=C\c1[nH]c(=O)[nH]c(=O)c1[N+](=O)[O-])Nc1ccccc1,-3.8%,-12.2%,-14.5,9.6%,0.3%
COC(=O)CN1C(c2ccccc2)=Nc2ccc(Cl)cc2C1c1ccccc1 (configuration not stated),-35.2%,-25.0%,-7.4,-3.2%,5.1%
CC(=O)c1ccc(S(=O)(=O)N2CCN(C(C)C(=O)N(C)Cc3ccccc3)CC2)cc1 (configuration not stated),?,?,9.0,-2.7%,-0.2%
C#CCn1c(=NC(=O)c2cccs2)sc2cccc(OC)c21,?,13µM*,50.8,-19.9%,-21.0%
CCC(=O)Nc1c(-c2ccc(OC)cc2)c(=O)c2ccccc2n1C,-0.2%,4.9%,20.7,14.5%,11.9%
COCCCNC(=O)c1c(NC(=O)c2nc(S(C)(=O)=O)ncc2Cl)sc2c1CCCC2,1.03µM*,0.731µM*,.,.,.
Cc1cc(C)c(NC(=O)CSc2nc3ccccc3c3nc(CCn4cncc4C)nn23)c(C)c1,13µM*,14.6µM*,.,.,.
O=C(Nc1cccc(-n2cccn2)c1)C1CCCN(Cc2cccc(F)c2F)C1 (configuration not stated),23.1µM*,20.6µM*,8.9,-5.1%,-0.9%
COc1ccc(N(CC(=O)Nc2ccccc2OC)S(=O)(=O)c2ccc(OC)c(OC)c2)cc1,-21.5%,-14.9%,13.8,-7.9%,-0.3%
COc1ccc(CNC[C@H]2O[C@@H](n3cnc4c(N)ncnc43)[C@H](O)[C@@H]2O)cc1OC,-0.7%,-13.3%,7.4,13.4%,2.8%
COc1ccc([N+](=O)[O-])cc1COc1cc(C)cc2oc(=O)cc(-c3ccccc3)c12,?,?,39.9,?,?
COC(=O)C1=CN(c2ccc(OC)cc2)C(N)=C(C#N)C1c1cccc2ccccc12 (configuration not stated),5.8µM*,5.17µM*,16.3,?,?
Cc1ccc(CNC(=O)c2ccc(CS(=O)(=O)Cc3ccc(F)cc3)o2)cc1,-9.3%,?,.,.,.
COc1ccc(CNC(=O)c2[nH]c(C)c(C(C)=O)c2C)cc1,9.2µM*,?,46.1,-8.6%,-4.3%
Cc1ccc(-c2nc3cccc(C)n3c2Nc2ccc(F)cc2)o1,?,10µM*,.,-20.4%,-18.5%
CC(C)(C(=O)O)c1ccc(C(O)CCCN2CCC(C(O)(c3ccccc3)c3ccccc3)CC2)cc1 (configuration not stated),26.1%,-0.5%,30.9,-4.9%,13.9%
CC(Oc1ccccc1F)C(=O)NNC(=O)c1cccc(S(=O)(=O)N2CCN(C)CC2)c1 (configuration not stated),8.4%,-6.8%,4.8,16.2%,4.1%
CS(=O)(=O)Nc1ccc(S(=O)(=O)N2CCCC2)cc1,12.7%,-2.0%,27.3,8.7%,7.7%
O=c1c2cc(Cl)ccc2nc(-c2ccc(Cl)c(Cl)c2)n1O,5.17µM*,5.17µM*,15.3,14.1%,0.7%
CC(C)c1nnc(NC(=O)CCC(=O)N2CCN(C3c4ccccc4-c4ccccc43)CC2)s1,0.7%,?,-13.9,-14.2%,-0.6%
CCCCN(C)C(=O)Cn1nc(-c2ccc(Cl)cc2)ccc1=O,-7.0%,-17.3%,32.1,-6.0%,-10.6%
CC(C)Cn1nc(C(=O)Nc2cccc(C(=O)NC3CC3)c2)c2ccccc2c1=O,?,18.4µM*,-1.4,-0.4%,-9.3%
CCCNC(=O)C[C@@H]1C[C@@H]2c3cc(NS(=O)(=O)c4ccc(OC)cc4)ccc3O[C@@H]2[C@@H](CO)O1,?,?,?,-8.7%,-6.3%
CCCCOc1ccc(C(=O)C(CN2CCOCC2)c2ccccc2)cc1 (configuration not stated),13µM*,14.6µM*,-97.8*,16.4µM*,13µM*
COC(=O)c1c(-c2ccccc2Cl)noc1/C=C/N(C)C,?,?,?,-10.0%,?
SMILES,TDP1 cell CPT,TDP1 cell noCPT,IL-1B inflam inh,HT1080 IDH1KD tx,HT1080NT lethal
Cc1cc(C)cc(NC(=O)c2ccc(CSc3nnnn3C)cc2)c1,-5.7%,-6.2%,-52.8*,-10.3%,-5.0%
COc1ccc(-n2c(CNC(=O)c3c(-c4ccccc4)noc3C)nnc2SC)cc1,-12.6%,-7.8%,.,.,.
O=c1c2ccc(Cl)cc2nc(-c2ccc([N+](=O)[O-])cc2)n1O,8.2µM*,8.2µM*,101.5,-22.6%,-16.3%
CCCn1c(SCc2nc(N)nc(N3CCCCC3)n2)nc2c1c(=O)n(C)c(=O)n2C,?,?,35.9,2.3%,6.5%
Nc1nc2c3ccccc3nc(C3CC3)n2n1,?,?,-13.3,-19.8%,-21.6%
Cc1ccc(S(=O)(=O)N(C)C)cc1NC(=O)C(C)N(C)Cc1sccc1C (configuration not stated),18.4µM*,20.6µM*,?,-14.1%,-0.4%
Cc1cc(C)nc(-n2nc(C)cc2NC(=O)CN2CCCC(C)C2)n1 (configuration not stated),?,?,-15.0,2µM*,1.26µM*
C[C@@H]1CN([C@@H](C)CO)C(=O)c2cc(C#Cc3cccc(F)c3)cnc2O[C@H]1CN(C)C(=O)C1CCCCC1,-23.5%,?,-4.4,-5.2%,-0.7%
CCOC(=O)CSc1nc2ccsc2c(=O)n1C1CCN(C(=O)OCC)CC1,?,?,-12.3,-12.9%,-11.5%[9.24 µM]
Clc1ccc(-c2cn(-c3ccc(Cl)cc3)c3[n+]2CCCCC3)cc1,8.2µM*,7.31µM*,-6.6,-15.4%,-27.6%
CCN(CCCNC(=O)c1cc2c(Cl)nc3ccccc3c2s1)Cc1ccccc1,?,23.1µM*,.,.,.
Cn1cccc1C1CCCN1CC(=O)Nc1c(Cl)cc(Cl)cc1Cl (configuration not stated),-22.7%,?,?,-1.4%,-21.1%
COc1ccc(NC(=O)CCOc2ccccc2C)cc1S(=O)(=O)N1CCCCC1,29.1µM*,18.4µM*,-60.2*,-3.4%,-18.0%
Cc1cc(N2CCC(C(=O)N(CC(C)C)CC(C)C)CC2)n2nc(C)c(-c3ccc(Cl)cc3)c2n1,-24.6%,-16.7%,.,.,.
CSc1ccc(/C=N\Nc2nncn2N)cc1,?,-25.1%,-1.8,20.6µM*,?
COC(=O)c1cc(CSc2nnc(NC3CCCCC3)s2)oc1C,?,?,0.0,18.4µM*,-4.5%

# Assay outcomes as filed in PubChem BioAssay.
